Laboratory results as given in PubChem BioAssay (NCI).
About 79,000 compounds went through this panel and 15% of them were active in at least one assay; those are over-represented in the sample as a whole. Active and inactive are the calls of the source. No stated cut-off is given here; in the data, active means growth inhibition above about 70%; inactive means the rest.

Assays:
[1] = NCI Yeast Anticancer Drug Screen. Data for the rad52 strain (AID 147);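 further: 0% = growth of vehicle-treated control cultures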; settings: S. cerevisiae rad52 mutant growth inhibition, active compounds read high
Procedure, shortened: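 The repair-mutant yeast strain was incubated with compounds, then growth was read and inhibition derived relative to vehicle.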

[2] = NCI Yeast Anticancer Drug Screen. Data for the wt1 strain (AID 149);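 further: 0% = growth of vehicle-treated wt1 cultures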; settings: S. cerevisiae wt1 strain (SPY 50644) growth inhibition, active compounds read high
Procedure, shortened: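 Yeast wt1 strain exposed to compounds; growth inhibition measured relative to vehicle-treated controls.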

[3] = NCI Yeast Anticancer Drug Screen. Data for the rad50EPP+ strain (AID 151);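 further: 0% = growth of vehicle-treated control cultures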; settings: S. cerevisiae rad50 mutant strain, active compounds read high
Procedure, shortened: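 Vehicle-normalised growth inhibition; rad50EPP+ yeast strain, altered in DNA damage repair, compound-treated.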

[4] = NCI Yeast Anticancer Drug Screen. Data for the rad50 strain (AID 155);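 further: 0% = growth of vehicle-only cultures of the same strain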; settings: S. cerevisiae rad50 strain growth inhibition, active compounds read high
Procedure, shortened: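 Yeast carrying a defined DNA repair defect were exposed to test compounds, and growth was compared with vehicle-treated controls to give percent inhibition.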

[5] = NCI Yeast Anticancer Drug Screen. Data for the mec2-1 strain (AID 157); settings: S. cerevisiae mec2-1 strain, active compounds read high
Procedure, shortened: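 Mutant yeast (mec2-1) grown with compound; growth inhibition relative to vehicle control reported.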

[6] = NCI Yeast Anticancer Drug Screen. Data for the rad14 strain (AID 159);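 further: 0% = growth of vehicle-treated control cultures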; settings: S. cerevisiae rad14 strain growth inhibition, active compounds read high
Procedure, shortened: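 Yeast cells carrying a defined DNA-repair defect were exposed to compounds, and growth inhibition was calculated relative to vehicle-treated control cultures.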

[7] = NCI Yeast Anticancer Drug Screen. Data for the sgs1 mgt1 strain (AID 161);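 further: 0% = growth of cultures given vehicle only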; settings: S. cerevisiae sgs1 mgt1 strain, active compounds read high
Procedure, shortened: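 Yeast cells carrying a defined DNA-repair defect were exposed to test compounds. Growth inhibition was measured relative to vehicle-treated controls.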

[8] = NCI Yeast Anticancer Drug Screen. Data for the CLN2oe strain (AID 163);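 further: 0% = growth of vehicle-only control cultures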; settings: S. cerevisiae CLN2oe strain, active compounds read high
Procedure, shortened: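 Compounds are applied to yeast harbouring a defined cell-cycle control change; reduced growth compared with vehicle-treated controls gives the value.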

[9] = NCI Yeast Anticancer Drug Screen. Data for the cln2 rad14 strain (AID 165);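 further: 0% = growth equal to vehicle treated cultures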; settings: S. cerevisiae cln2 rad14 strain, active compounds read high
Procedure, shortened: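 Readout is yeast growth inhibition versus vehicle-treated controls, using a strain with cln2 and rad14 alterations exposed to compound.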

[10] = NCI Yeast Anticancer Drug Screen. Data for the bub3 strain (AID 167); settings: S. cerevisiae bub3 mutant strain, active compounds read high
Procedure, shortened: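 Compounds were applied to a genetically altered yeast strain carrying a cell-cycle control defect. Growth inhibition was scored against vehicle-treated controls.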

[11] = NCI Yeast Anticancer Drug Screen. Data for the wt2 strain (AID 169);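 further: 0% = growth of vehicle-treated yeast cultures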; settings: S. cerevisiae wt2 strain growth inhibition, active compounds read high
Procedure, shortened: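 Against vehicle-treated controls, the growth of yeast exposed to each compound was compared, and the inhibition was recorded.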

[12] = NCI Yeast Anticancer Drug Screen. Data for the mlh1 strain (AID 171);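 further: 0% = growth of vehicle-treated control cultures of the same strain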; settings: S. cerevisiae mlh1 strain growth inhibition, active compounds read high
Procedure, shortened: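 Measured: yeast growth. Reference: vehicle-treated controls. Organism: strain with a defined alteration affecting DNA damage repair or cell cycle control, treated with compound.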

[13] = NCI Yeast Anticancer Drug Screen. Data for the sgs1 strain (AID 173);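 further: 0% = growth of vehicle-only control cultures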; settings: S. cerevisiae sgs1 mutant, active compounds read high
Procedure, shortened: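 Each compound was added to cultures of the altered yeast strain. Growth was recorded, and inhibition was derived by comparison with vehicle controls.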

[14] = NCI Yeast Anticancer Drug Screen. Data for the mlh1 rad18 strain (AID 175); settings: S. cerevisiae mlh1 rad18 strain growth inhibition, active compounds read high
Procedure, shortened: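 Genetically defined yeast (DNA repair-deficient) exposed to compounds; growth inhibition determined relative to vehicle.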

[15] = NCI Yeast Anticancer Drug Screen. Data for the rad18 strain (AID 177); settings: S. cerevisiae rad18 mutant growth inhibition, active compounds read high
Procedure, shortened: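 Vehicle-treated cultures served as the baseline for scoring compound-induced growth inhibition in DNA-repair-mutant yeast.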

[16] = at 5.0 µM (retest, dose inferred, filed as 0.5)
[17] = at 50.0 µM (retest, dose inferred, filed as 5.0)

Measured: growth inhibition

CNC(=O)OCc1c(COC(=O)NC)c(-c2ccc(-c3ccccc3)cc2)n(C)c1C
active: [4]; [17] 85% | [4]; at 100.0 µM 70% | [6]; at 100.0 µM 75% | [14]; [17] 75%
inactive: [1]; at 1.2 µM -36% | [1]; at 3.7 µM -41% | [1]; at 11.0 µM -27% | [1]; at 33.0 µM 26% | [1]; at 100.0 µM 68% | [2]; at 1.2 µM -7% | [2]; at 3.7 µM -16% | [2]; at 11.0 µM -12% | [2]; at 33.0 µM 10% | [2]; at 100.0 µM 23% | [3]; at 1.2 µM -33% | [3]; at 3.7 µM -31% | [3]; at 11.0 µM -28% | [3]; at 33.0 µM -14% | [3]; at 100.0 µM -1% | [4]; at 1.2 µM -46% | [4]; at 3.7 µM -15% | [4]; [16] 25% | [4]; at 11.0 µM -26% | [4]; at 33.0 µM 16% | [4]; at 50.0 µM 64% | [5]; at 1.2 µM -17% | [5]; at 3.7 µM -18% | [5]; [16] 16% | [5]; at 11.0 µM 3% | [5]; at 33.0 µM -8% | [5]; [17] 46% | [5]; at 50.0 µM 13.4% | [5]; at 100.0 µM 1% | [6]; at 1.2 µM -13% | [6]; at 3.7 µM -13% | [6]; at 11.0 µM -21% | [6]; at 33.0 µM 13% | [7]; [16] -5% | [7]; [17] 25% | [7]; at 50.0 µM -2.7% | [8]; at 1.2 µM -29% | [8]; at 3.7 µM -2% | [8]; at 11.0 µM -20% | [8]; at 33.0 µM -5% | [8]; at 100.0 µM -9% | [9]; [16] 24% | [9]; [17] 56% | [9]; at 50.0 µM -6.8% | [10]; at 1.2 µM -10% | [10]; at 3.7 µM -15% | [10]; [16] -8% | [10]; at 11.0 µM -15% | [10]; at 33.0 µM 0% | [10]; [17] 23% | [10]; at 50.0 µM -13.5% | [10]; at 100.0 µM -1% | [11]; at 1.2 µM -30% | [11]; at 3.7 µM -29% | [11]; at 11.0 µM -15% | [11]; at 33.0 µM -27% | [11]; at 100.0 µM 23% | [12]; at 1.2 µM -1% | [12]; at 3.7 µM 10% | [12]; at 11.0 µM -11% | [12]; at 33.0 µM 11% | [12]; at 100.0 µM -1% | [13]; at 1.2 µM -26% | [13]; at 3.7 µM -25% | [13]; at 11.0 µM -32% | [13]; at 33.0 µM -26% | [13]; at 100.0 µM 59% | [14]; [16] 24% | [14]; at 50.0 µM 58.8% | [15]; at 1.2 µM -25% | [15]; at 3.7 µM -42% | [15]; at 11.0 µM -61% | [15]; at 33.0 µM -42% | [15]; at 100.0 µM 52%
